# The panel holds about 83,000 compounds, 20% with a hit somewhere; the sample as a whole holds those more often.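 Testing used 96-well plates and a 48-hour single-concentration exposure. Example: -40 means 40% of the starting cells died.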 A number with no mark means an inactive call. Activity calls are given as the source filed them. The calls were made as follows: active = growth percent below 10; inactive = the rest.
# System: HT29 colon
# Assay: NCI-60 one-dose screen, 48 h (100 = growth as untreated, 0 = no growth, -100 = all killed)
# Conditions: 10 µM unless noted
row,Compound,growth
1,COC(=O)[C@@]1(O)C[C@H]2O[C@]1(C)n1c3ccccc3c3c4c(c5c6ccccc6n2c5c31)C(=O)NC4,-24.6% (active)
2,N/C(=N\N=C\c1ccc(-c2ccccc2)cc1)N[N+](=O)[O-],14%
3,COc1ccc([As]=[As]c2ccc(OC)c(NCS(=O)(=O)O)c2)cc1NCS(=O)(=O)O (configuration not stated),39.8%
4,C1CCC([PH+](C2CCCCC2)C2CCCCC2[PH+](C2CCCCC2)C2CCCCC2)CC1.O=C(C1[CH-]CCCC1)C1CCCC[N-]1.[Au] (configuration not stated),-43.7% (active)
5,O=P1(NCCCl)OCCCN1CCCl (configuration not stated),103%
6,O=C([O][Hg][c]1ccccc1)c1ccccc1,-14.8% (active)
7,CC(CO)NC1CCCCC1 (configuration not stated),117%
8,C[C@@]12CC=C3c4nc(Nc5cccc(O)c5)sc4CC[C@]3(C)[C@H]1CC[C@]1(C)C(=O)CC[C@@H]21,-29% (active)
9,COC(=O)[C@@H](C)C[C@H](Cc1ccccc1)NC(=O)c1csc([C@@H](C[C@H](C(C)C)N(C)C(=O)[C@@H](NC(=O)[C@H]2CCCCN2C)c2ccc(F)cc2)OC(C)=O)n1,6.87% (active)
10,OCCCCCNC1CCCCC1,90.7%
11,COc1cc(/C=C/[N+](=O)[O-])c([N+](=O)[O-])cc1OC,-66% (active)
12,NC(CCl)CCl,97.8%
13,O=[N+]([O-])CC(c1ccccc1Cl)c1c(-c2ccccc2)[nH]c2ccccc12 (configuration not stated),8.38% (active)
14,C#Cc1ccc2c(c1)C(c1ccccc1)=NCC(=O)N2C,13.1%
15,CN(C)C(=O)Oc1ccccc1,118%
16,OCCNC(Cc1ccccc1)c1ccc2c(c1)OCO2 (configuration not stated),73%
17,Nc1ccc2c(c1)Cc1cc(Br)ccc1-2,119%
18,C#Cc1ccc2c(c1)C(c1ccccc1F)=NCC(=O)N2C,15.7%
19,O=C([O][Hg][CH2]C1OCCOC1[CH2][Hg][O]C(=O)c1ccccc1)c1ccccc1 (configuration not stated),83.6%
20,C[C@@H]1O[C@@H](O[C@H]2C[C@@H](O)[C@]3(CO)C4C(CC[C@]3(O)C2)[C@@]2(O)CC[C@H](C3=CC(=O)OC3)[C@@]2(C)C[C@H]4O)[C@H](O)[C@H](O)[C@H]1O (some centres not stated),-85.2% (active)
21,CC1=C(CN)C2=C(C)C3(CC3)[C@@](C)(O)C(=O)C2=C1,94.5%
22,COC(C(=O)[C@@H](O)[C@@H](C)O)[C@@H]1Cc2cc3cc(O[C@H]4C[C@@H](O[C@H]5C[C@@H](O)[C@H](O)C(C)O5)[C@H](O)C(C)O4)c(C)c(O)c3c(O)c2C(=O)[C@H]1O[C@H]1C[C@@H](O[C@H]2C[C@@H](O[C@H]3C[C@@H](O)[C@@H](O)C(C)O3)[C@@H](O)C(C)O2)[C@H](O)C(C)O1 (some centres not stated),-11.9% (active)
23,C[C@]12CC[C@@H]3c4ccc(Oc5nc(N6CC6)nc(N6CC6)n5)cc4CC[C@H]3[C@@H]1CCC2=O,19.3%
24,CC(=O)Nc1ccc(NC(=O)c2ccc([As](O)O)cc2)cc1,112%
25,CCC(C)(C)[C@H](NC(=O)[C@H]1CCCCN1C)C(=O)N(C)[C@H](C[C@@H](OC(C)=O)c1nc(C(=O)N[C@@H](Cc2ccccc2)C[C@H](C)C(=O)O)cs1)C(C)C,-2.9% (active)

# System: SNB-75 CNS
# Assay: as above
# Conditions: 10 µM unless noted
row,Compound,growth
1,CC1=C(CNO)C2=C(C)C3(CC3)[C@@](C)(O)C(=O)C2=C1,-58.8% (active)
2,COc1ccc(O)c(CNC(=O)CN2CCCC2=O)c1,81.3%
3,CN1CCCCC1C(C)(O)c1ccccc1 (configuration not stated),93%
4,COC(=O)CC[C@H](Cc1ccccc1)NC(=O)c1csc([C@@H](C[C@H](C(C)C)N(C)C(=O)[C@@H](NC(=O)[C@H]2CCCCN2C)C(C)C)OC(C)=O)n1,34.3%
5,COc1ccc(N(CC(=O)NCCC[Te]c2ccccc2)C(=O)CNC(=O)OC(C)(C)C)cc1,57.9%
6,COC(=O)[C@@H](C)C[C@H](Cc1ccccc1)NC(=O)c1csc([C@@H](C[C@H](C(C)C)N(C)C(=O)[C@@H](NC(=O)[C@H]2CCCCN2C)C(C)C)OC(C)=O)n1,5.98% (active)
7,COC1OC(CO)C(O)C(O)[CH]1[Hg][O]C(C)=O (configuration not stated),77.3%
8,CC12CC=CCC1CCC1C2CCC2(C)C(c3ccc(=O)oc3)CCC12O (configuration not stated),-61.7% (active)
9,O=C1C2CC=CCC2C(=O)N1SC(Cl)(Cl)Cl (configuration not stated),104%
10,CCOC(=O)[C@@H](C)C[C@H](Cc1ccccc1)NC(=O)c1nc([C@@H](C[C@H](C(C)C)N(C)C(=O)[C@@H](NC(=O)[C@H]2CCCCN2C)C(C)C)OC(C)=O)sc1CCOCc1ccccc1,-11.2% (active)
11,COP(=S)(N1CC1)N1CC1,103%
12,COC(=O)[C@@H](C)C[C@H](Cc1ccccc1)NC(=O)c1nc([C@@H](C[C@H](C(C)C)N(C)C(=O)[C@@H](NC(=O)[C@H]2CCCCN2C)C(C)C)OC(C)=O)sc1C(C)C,-0.49% (active)
13,COC(=O)[C@@]1(O)C[C@H]2O[C@]1(C)n1c3ccccc3c3c4c(c5c6ccccc6n2c5c31)C(=O)NC4,-97.1% (active)
14,N/C(=N\N=C\c1ccc(-c2ccccc2)cc1)N[N+](=O)[O-],-1.49% (active)
15,COc1ccc([As]=[As]c2ccc(OC)c(NCS(=O)(=O)O)c2)cc1NCS(=O)(=O)O (configuration not stated),36.9%
16,C1CCC([PH+](C2CCCCC2)C2CCCCC2[PH+](C2CCCCC2)C2CCCCC2)CC1.O=C(C1[CH-]CCCC1)C1CCCC[N-]1.[Au] (configuration not stated),-6.22% (active)
17,O=P1(NCCCl)OCCCN1CCCl (configuration not stated),115%
18,O=C([O][Hg][c]1ccccc1)c1ccccc1,-4.27% (active)
19,CC(CO)NC1CCCCC1 (configuration not stated),86.9%

row,Compound,growth
1,C[C@@]12CC=C3c4nc(Nc5cccc(O)c5)sc4CC[C@]3(C)[C@H]1CC[C@]1(C)C(=O)CC[C@@H]21,37.3%
2,COC(=O)[C@@H](C)C[C@H](Cc1ccccc1)NC(=O)c1csc([C@@H](C[C@H](C(C)C)N(C)C(=O)[C@@H](NC(=O)[C@H]2CCCCN2C)c2ccc(F)cc2)OC(C)=O)n1,30.7%
3,OCCCCCNC1CCCCC1,101%
4,COc1cc(/C=C/[N+](=O)[O-])c([N+](=O)[O-])cc1OC,55.3%
5,NC(CCl)CCl,90.3%
6,O=[N+]([O-])CC(c1ccccc1Cl)c1c(-c2ccccc2)[nH]c2ccccc12 (configuration not stated),6.44% (active)
7,C#Cc1ccc2c(c1)C(c1ccccc1)=NCC(=O)N2C,53.9%
8,CN(C)C(=O)Oc1ccccc1,89.1%
9,OCCNC(Cc1ccccc1)c1ccc2c(c1)OCO2 (configuration not stated),108%
10,Nc1ccc2c(c1)Cc1cc(Br)ccc1-2,76.6%
11,C#Cc1ccc2c(c1)C(c1ccccc1F)=NCC(=O)N2C,51.7%
12,O=C([O][Hg][CH2]C1OCCOC1[CH2][Hg][O]C(=O)c1ccccc1)c1ccccc1 (configuration not stated),92.5%
13,C[C@@H]1O[C@@H](O[C@H]2C[C@@H](O)[C@]3(CO)C4C(CC[C@]3(O)C2)[C@@]2(O)CC[C@H](C3=CC(=O)OC3)[C@@]2(C)C[C@H]4O)[C@H](O)[C@H](O)[C@H]1O (some centres not stated),-83.9% (active)
14,CC1=C(CN)C2=C(C)C3(CC3)[C@@](C)(O)C(=O)C2=C1,57.7%
15,COC(C(=O)[C@@H](O)[C@@H](C)O)[C@@H]1Cc2cc3cc(O[C@H]4C[C@@H](O[C@H]5C[C@@H](O)[C@H](O)C(C)O5)[C@H](O)C(C)O4)c(C)c(O)c3c(O)c2C(=O)[C@H]1O[C@H]1C[C@@H](O[C@H]2C[C@@H](O[C@H]3C[C@@H](O)[C@@H](O)C(C)O3)[C@@H](O)C(C)O2)[C@H](O)C(C)O1 (some centres not stated),-31.8% (active)
16,C[C@]12CC[C@@H]3c4ccc(Oc5nc(N6CC6)nc(N6CC6)n5)cc4CC[C@H]3[C@@H]1CCC2=O,30.3%
17,CC(=O)Nc1ccc(NC(=O)c2ccc([As](O)O)cc2)cc1,89.4%
18,CCC(C)(C)[C@H](NC(=O)[C@H]1CCCCN1C)C(=O)N(C)[C@H](C[C@@H](OC(C)=O)c1nc(C(=O)N[C@@H](Cc2ccccc2)C[C@H](C)C(=O)O)cs1)C(C)C,6.25% (active)
